# According to PubChem BioAssay (NCI):
# This is part of a sample that, as a whole, favours compounds with a hit. Of some 83,000 tested, about 20% had one in any assay.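 96-well plates, one dose, 48 hours. Percent growth reported; active if below 10.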 Calls of active or inactive are those of the source.
# Test system: HL-60(TB) leukemia
# Assay: NCI-60 one-dose screen, 48 h (100 = growth as untreated, 0 = no growth, -100 = all killed)
# Settings: 10 µM unless noted
row,Structure (SMILES),growth
1,O=C(Nc1ccccc1Cl)c1cnc2ccc(C3CCNCC3)cn12,103% (inactive)
2,Cc1cccc(C[C@H](NC(=O)Nc2ccc(Cl)cc2F)C(=O)N[C@@H]2C(=O)N3C[C@H](OC(=O)CCN(C)C)C[C@H]3C(=O)N3CCCC[C@H]3C(=O)N[C@@H](C)C(=O)N3C[C@H](C)C[C@H]3C(=O)O[C@H]2C)c1,16.3% (inactive)
3,COc1ccccc1NC1=C(N2CCCCC2)C(=O)c2ccccc2C1=O,72.6% (inactive)
